Vaccinia mCherry: vaccinia inhibition (mCherry reporter); Vaccinia virus mCherry reporter infection, fluorescence; Potency, µM (titrated, usually from 36.5 µM), actives largely listed as inhibitors; hit rate 0.63% among 310,000; AID 720579; calls by dose curve; tested in A549 cells; further: nearly all actives have a fitted effect of over 35% in size
Marburg entry inh: blocks Marburg virus binding to or entry into cells. Marburg virus pseudotyped entry inhibition, cell reporter. Potency, µM (highest dose often 37.8 µM), actives largely listed as inhibitors. hit rate 1.8% among 300,000; calls by dose curve; tested in HEK293 cells
LASV entry inh: blocks Lassa virus binding to or entry into cells; Lassa virus pseudotype entry inhibition, cell reporter; Potency, µM (series often up to 37.9 µM), hits mostly inhibitors; hit rate 1.2% among 300,000; calls by dose curve; tested in HEK293 cells; further: nearly all actives have a fitted effect of over 50% in size
Vaccinia Venus: inhibitors of vaccinia virus (Venus reporter); Vaccinia virus Venus reporter expression, fluorescence; Potency, µM (top dose mostly 36.5 µM), actives largely listed as inhibitors; hit rate 0.46% among 330,000; calls by dose curve; tested in A549 cells; further: nearly all actives have a fitted effect of over 30% in size
FMDV antiviral: antivirals against foot and mouth disease virus; FMDV antiviral cell-based qHTS; Potency, µM (series often up to 57.9 µM), usual class: inhibitors; hit rate 1.2% among 410,000; AID 1159524; calls by dose curve; tested in HEK293T cells; further: read-out not given here; nearly all actives have a fitted effect of over 45% in size
A number is an active result; [ ] = dose if it differs, or a comment. Rows were chosen to be rich in hits. Some 3.2% of all compounds tested hit in one or more screens of this group.

For CCN1C=CC(=C2C(=O)c3ccccc3C2=O)C=C1 the results were Marburg entry inh 1.83µM, LASV entry inh 0.651µM and FMDV antiviral 4.47µM.
Screening COc1ccc(-c2cc(C(=O)N3CCN(c4ccccc4)CC3)c3ccccc3n2)cc1OC returned Marburg entry inh inconclusive, LASV entry inh 4.5µM, Vaccinia Venus inactive and FMDV antiviral inactive.
C=C1C=C(C(F)F)n2ncc(C(=O)NCCc3ccc(Cl)cc3)c2N1 was read as Vaccinia mCherry inactive and Vaccinia Venus inactive.
Screening Clc1ccc(OCc2nc(-c3ccccn3)no2)c(Br)c1 returned Vaccinia mCherry inactive, Marburg entry inh inconclusive, LASV entry inh 9.2µM, Vaccinia Venus inactive and FMDV antiviral inactive.
For CCCNC(=S)NC1CC2CCC(C1)N2Cc1ccccc1 (stereo not given) the results were Vaccinia mCherry inactive, Marburg entry inh inconclusive, LASV entry inh inactive, Vaccinia Venus inactive and FMDV antiviral inactive.
Cc1nn(C)cc1CNCc1c(C(=O)N2CCCCC2)nc2c(C)cccn12 was read as Vaccinia mCherry inactive, Marburg entry inh inactive, LASV entry inh inactive, Vaccinia Venus inactive and FMDV antiviral inactive.
For NC(N)=N/N=C/c1c(Cl)cccc1Cl the results were Vaccinia mCherry inactive, Marburg entry inh 11.2µM, LASV entry inh inconclusive, Vaccinia Venus inactive and FMDV antiviral inactive.
`CCCCCC(=O)N1C[C@H](O)[C@@H](n2cc(C3CC3)nn2)C[C@H]1c1ccc(OC)cc1` gave LASV entry inh inactive.
`Cc1cc(C)c(C(=O)/C=C/c2cccc3ccccc23)c(=O)[nH]1` gave Vaccinia mCherry 5µM, Marburg entry inh inconclusive, LASV entry inh 6.3µM, Vaccinia Venus 8.9µM and FMDV antiviral inconclusive.
For C[C@H]1CNC(=O)c2c(C(=O)Nc3ccc(CNC(=O)OC(C)(C)C)cc3)ncn21 the results were Vaccinia mCherry inconclusive, Vaccinia Venus inconclusive and FMDV antiviral 28µM.
`N#C/C(=C\c1ccccc1[N+](=O)[O-])C(=O)NC1CCCCC1` gave Vaccinia mCherry inactive, Marburg entry inh inconclusive, LASV entry inh inconclusive, Vaccinia Venus inactive and FMDV antiviral 35µM.
For O=C(Nc1ccc(-c2csc(Nc3ccccc3)n2)cc1)c1cc([N+](=O)[O-])cc(C(F)(F)F)c1 the results were Vaccinia mCherry 15.8µM, Vaccinia Venus inconclusive and FMDV antiviral 25.1µM.
`CC(=O)Nc1c(-c2ccccc2)c2cc(Br)ccc2[nH]c1=O` gave FMDV antiviral inactive.
Screening Cc1ccc(CNC(=O)c2cc3c(s2)-c2ccc(Cl)cc2SC3)cc1 returned Vaccinia mCherry inactive, Marburg entry inh inactive, LASV entry inh inconclusive, Vaccinia Venus inactive and FMDV antiviral inactive.
Screening CCOC(=O)c1cc(C#N)c(N2CCN(C(=O)c3ccccc3)CC2)nc1C(F)(F)F returned Vaccinia mCherry inactive, Marburg entry inh inconclusive, LASV entry inh 11µM, Vaccinia Venus inactive and FMDV antiviral inconclusive.
CCCCCOCC1CC(C/C(C)=N/NC(N)=S)C(=O)O1 (stereo not given) was read as Vaccinia mCherry 22µM, Marburg entry inh inconclusive, LASV entry inh inconclusive, Vaccinia Venus inconclusive and FMDV antiviral inactive.
C=C1C=C(C(F)F)n2ncc(C(=O)NCc3ccc(F)cc3)c2N1 was read as Vaccinia mCherry inactive and Vaccinia Venus inactive.
`O=C(O)[C@H](Cc1c[nH]c2ccccc12)NS(=O)(=O)c1cccc2nsnc12` gave Marburg entry inh inactive.
For CS(=O)(=O)Nc1cccc(-c2ccc3ncnc(Nc4ccccc4)c3c2)c1 the results were FMDV antiviral inactive.
For C[C@H](NC(=O)c1ccco1)C(=O)NNC(=O)COc1cccc(C(F)(F)F)c1 the results were FMDV antiviral inactive.
Screening CC1(C(=O)O)CCN1C(=O)c1ccccc1F (stereo not given) returned Vaccinia mCherry inactive, Vaccinia Venus inactive and FMDV antiviral 5.01µM.
For CCC1CN2CCc3cc(OC)c(OC)cc3C2CC1CC1NCCc2c1[nH]c1ccc(O)cc21 (stereo not given) the results were Vaccinia mCherry inconclusive, Marburg entry inh 0.224µM, LASV entry inh 0.501µM, Vaccinia Venus 5.62µM and FMDV antiviral inconclusive.
Screening O=C(CN1C(=O)c2ccccc2S1(=O)=O)c1ccc(F)c(F)c1 returned Vaccinia mCherry inactive, Marburg entry inh 10µM, LASV entry inh inconclusive, Vaccinia Venus inactive and FMDV antiviral inconclusive.
For C=C(C)CCCN1C=C(C(=O)OCC)C(c2ccccc2)NC1=O (stereo not given) the results were Marburg entry inh inactive and LASV entry inh inconclusive.
Screening CS(=O)(=O)N1CCCc2cc(C(=O)Nc3cccc(C(F)(F)F)c3)ccc21 returned Vaccinia mCherry inactive[7.34 µM], Marburg entry inh inactive, LASV entry inh inconclusive, Vaccinia Venus inactive[7.34 µM] and FMDV antiviral 25.1µM.
For Cc1ccc(C)c(N2CCN(S(=O)(=O)c3cc(Br)cc4c3N(C(=O)C3CC3)CC4)CC2)c1 the results were Vaccinia mCherry inactive, Marburg entry inh inactive, LASV entry inh inactive, Vaccinia Venus inactive and FMDV antiviral inactive.
COc1ccc(-c2cc(C(=O)N3CCCCCC3)c3ccccc3n2)cc1OC was read as Vaccinia mCherry inactive, Vaccinia Venus inactive and FMDV antiviral inactive.
`O=C(CN1Cc2ccccc2OC(c2ccsc2)C1)NCC1OCCc2ccccc21` (stereo not given) gave Vaccinia mCherry inactive, Vaccinia Venus inactive and FMDV antiviral inactive.
NC(=O)c1c(NC(=O)c2ccc(F)cc2)sc2c1CCC2 was read as Vaccinia mCherry inactive, Marburg entry inh inconclusive, LASV entry inh inactive, Vaccinia Venus inactive and FMDV antiviral inactive.
Screening CCOC(=O)c1ccc(N=c2sc(C(=O)OC)cc(=O)n2Cc2ccco2)cc1 returned Vaccinia mCherry inactive, Marburg entry inh inconclusive, LASV entry inh inconclusive, Vaccinia Venus inactive and FMDV antiviral inactive.
`COc1ccc(OC)c2sc(NC(=O)c3ccc(Br)s3)nc12` gave Vaccinia mCherry inconclusive, Vaccinia Venus 11µM and FMDV antiviral inactive.
For c1cnc2[nH]ccc2c1 the results were Vaccinia mCherry inactive and Vaccinia Venus inactive.
`O=C(Cc1cccc2ccccc12)Nc1cc(Cl)ccc1C(=O)O` gave Vaccinia mCherry inactive, Marburg entry inh inactive, LASV entry inh inactive, Vaccinia Venus inactive and FMDV antiviral inactive.
For COc1ccc2[nH]c3c(NCCC4=CCCCC4)ncnc3c2c1 the results were Vaccinia mCherry inconclusive, Marburg entry inh 10µM, LASV entry inh inconclusive, Vaccinia Venus inconclusive and FMDV antiviral inactive.
Screening Cc1ccc(Nc2nc(-c3sc(NC(=O)c4cccc(Cl)c4)nc3C)cs2)cc1 returned Marburg entry inh inactive.

Assay outcomes from PubChem.
